Data on 14 molecules can be found in PubChem BioAssay (Tox21).

Where “and” joins values, the source holds several entries; their conditions need not be identical. Identical values can stand only once. Inconclusive results are not listed. The source holds several records for some structures; these can differ, active in one and inactive in another. Calls of active or inactive are those of the source. The call rests on the fitted dose curve; in most records, active means well fitted curve in the direction sought with a large enough effect in the repeat runs; inconclusive means weak or mixed curves; inactive means no such curve, though single readings can be large; an effect the other way counts as inactive or inconclusive.

Experiment [1] can be described thus: A CellTox Green Cytotoxicity Assay to monitor cytotoxicity in HEK293 cells - 40 hour (AID 1224871). Further: nearly all actives have a fitted effect of over 45% in size. Further: potency means the concentration at half of the fitted maximal effect. In outline: (§1)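 Tox21 screen in HEK293: membrane-impermeant cyanine dye fluoresces on binding dead-cell DNA; compound pinned 5 h post-seeding, plates held at 37 C, signal read repeatedly through 40 h.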
Experiment [2] can be described thus: qHTS RealTime-Glo MT Cell Viability Assay in HEK293 cells - 16 hour (AID 1224872). Further: nearly all actives have a fitted effect of over 50% in size. Further: potency means the concentration at half of the fitted maximal effect. In outline:
(§2)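 Homogeneous bioluminescent viability format in HEK293 cells (600 cells/well). Following 5 h at 37 C/5% CO2, 23 nL compound was pintooled; the signal was measured repeatedly during 40 h incubation.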
(Quantitative high-throughput screening tests each substance at several concentrations.)

Experiment [3] can be described thus: qHTS RealTime-Glo MT Cell Viability Assay in HepG2 cells - 8 hour (AID 1224873). Further: nearly all actives have a fitted effect of over 55% in size. Put shortly:
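Real-time viability: cells seeded at 600 per well together with NanoLuc and cell-permeant prosubstrate, compounds added after 5 h incubation. Luminescence tracked at 0, 8, 16, 24, 32 and 40 h of exposure.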

The nature of experiment [4]: A CellTox Green Cytotoxicity Assay to monitor cytotoxicity in HEK293 cells - 24 hour (AID 1224875). Further: series mostly up to about 77 µM; nearly all actives have a fitted effect of over 45% in size. In outline:
as §1

The nature of experiment [5]: A CellTox Green Cytotoxicity Assay to monitor cytotoxicity in HepG2 cells - 16 hour (AID 1224876). Further: nearly all actives have a fitted effect of over 45% in size. Further: potency means the concentration at half of the fitted maximal effect. Put shortly:
(§3)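 Measurements at 0, 8, 16, 24, 32 and 40 h of treatment captured CellTox Green fluorescence in HepG2 cells that had been co-plated with reagent and preincubated 5 h at 37 C/5% CO2.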

Experiment [6] is described as follows: qHTS RealTime-Glo MT Cell Viability Assay in HepG2 cells - 32 hour (AID 1224877). Further: nearly all actives have a fitted effect of over 55% in size. Further: potency means the concentration at half of the fitted maximal effect. In outline: (§4)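 Cell number in HepG2 cultures estimated from NanoLuc luminescence generated by metabolic reduction of a prosubstrate by living cells. The homogeneous, nonlytic format allowed repeated reads at 0, 8, 16, 24, 32 and 40 h of compound exposure.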
Experiment [7] is described as follows: A CellTox Green Cytotoxicity Assay to monitor cytotoxicity in HepG2 cells - 24 hour (AID 1224878). Further: nearly all actives have a fitted effect of over 45% in size. Further: potency means the concentration at half of the fitted maximal effect. Put shortly: as §3
A short description of experiment [8]: A CellTox Green Cytotoxicity Assay to monitor cytotoxicity in HepG2 cells - 40 hour (AID 1224879). Further: nearly all actives have a fitted effect of over 40% in size. Further: potency means the concentration at half of the fitted maximal effect. Put shortly: as §3
The nature of experiment [9]: qHTS RealTime-Glo MT Cell Viability Assay in HEK293 cells - 0 hour (AID 1224880). In outline: (§5)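 HEK293 + NanoLuc + prosubstrate, 600 cells/well; 5 h, 37 C/5% CO2; compound 23 nL in DMSO by pintool; 37 C; luminescence read at 0, 8, 16, 24, 32 and 40 h time points.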
Experiment [10] in a line: A CellTox Green Cytotoxicity Assay to monitor cytotoxicity in HEK293 cells - 32 hour (AID 1224881). Further: nearly all actives have a fitted effect of over 40% in size. Further: potency means the concentration at half of the fitted maximal effect. In outline:
as §1

Experiment [11] can be described thus: A CellTox Green Cytotoxicity Assay to monitor cytotoxicity in HepG2 cells - 0 hour (AID 1224882). Further: nearly all actives have a fitted effect of over 35% in size. In outline: as §3
Experiment [12] can be described thus: A CellTox Green Cytotoxicity Assay to monitor cytotoxicity in HepG2 cells - 32 hour (AID 1224883). Further: nearly all actives have a fitted effect of over 50% in size. Further: potency means the concentration at half of the fitted maximal effect. In outline: as §3
Experiment [13] can be described thus: A CellTox Green Cytotoxicity Assay to monitor cytotoxicity in HEK293 cells - 8 hour (AID 1224884). Further: nearly all actives have a fitted effect of over 35% in size. In outline:
as §1

A short description of experiment [14]: qHTS RealTime-Glo MT Cell Viability Assay in HepG2 cells - 16 hour (AID 1224885). Further: nearly all actives have a fitted effect of over 50% in size. Further: potency means the concentration at half of the fitted maximal effect. In outline:
as §4

The nature of experiment [15]: qHTS RealTime-Glo MT Cell Viability Assay in HEK293 cells - 24 hour (AID 1224886). Further: nearly all actives have a fitted effect of over 50% in size. Further: potency means the concentration at half of the fitted maximal effect. Put shortly: as §2
Experiment [16] in a line: qHTS RealTime-Glo MT Cell Viability Assay in HEK293 cells - 8 hour (AID 1224887). Put shortly: as §5
Experiment [17] is described as follows: A CellTox Green Cytotoxicity Assay to monitor cytotoxicity in HepG2 cells - 8 hour (AID 1224890). Further: nearly all actives have a fitted effect of over 45% in size. Put shortly: as §3
Experiment [18] in a line: qHTS RealTime-Glo MT Cell Viability Assay in HepG2 cells - 0 hour (AID 1224889). Further: nearly all actives have a fitted effect of over 50% in size. Put shortly:
as §4

The nature of experiment [19]: A CellTox Green Cytotoxicity Assay to monitor cytotoxicity in HEK293 cells - 16 hour (AID 1224888). Further: nearly all actives have a fitted effect of over 35% in size. In outline:
as §1

Take `CCCCC1C(=O)N(c2ccccc2)N(c2ccccc2)C1=O`: the Potency entry in experiment [1], in experiment [2], in experiment [4], in [5], in [6] and in experiment [7] was “inactive” in each case. Besides, the Potency result in experiment [8], in experiment [9], in [10], in experiment [11], in experiment [12] and in experiment [13] was “inactive” in each case. Besides, the Potency entry in experiment [14], in [15], in [16] and in [17] was “inactive” throughout. Moreover, in experiment [3], the result was inactive.
Turning to `CC(C)[C@@H]1CC[C@@H](C)C[C@H]1O`, the Potency result in experiment [1], in [2], in experiment [4], in experiment [5], in experiment [6] and in [7] was “inactive” throughout. Besides, the Potency result in [8], in [9], in experiment [10], in [11], in [12] and in experiment [13] was “inactive” throughout. The Potency result in experiment [14], in [15], in experiment [18] and in experiment [17] was “inactive” each time. For the same molecule, the call in experiment [3] was inactive.
`c1ccc2[nH]ccc2c1`: the Potency in experiment [1] was 4.82 µM (active) and inactive; in experiment [2], 2.15 µM (active) and inactive; in experiment [5], 21.5 µM (active) and inactive; in experiment [6] it was 3.83 µM (active) and inactive; in [7] it was 6.81 µM (active) and inactive; in experiment [8] it was 5.41 µM (active) and inactive. The Potency in experiment [10] was 6.81 µM (active) and inactive; in experiment [12] it was 3.83 µM (active) and inactive; in [14] it was 15.2 µM (active) and inactive; in experiment [15], 2.41 µM (active) and inactive. Further, the call in experiment [3] was inactive. Further, the Potency result in experiment [9], in experiment [11], in experiment [13], in [16], in experiment [18] and in experiment [17] was “inactive” each time.
`O=C(O)c1cccc([N+](=O)[O-])c1`: the Potency entry in experiment [1], in experiment [2], in experiment [4], in experiment [5], in experiment [6] and in experiment [7] was “inactive” throughout. The Potency entry in experiment [8], in experiment [9], in experiment [10], in experiment [11], in experiment [12] and in experiment [13] was “inactive” each time. In addition, the Potency entry in experiment [14], in experiment [15], in experiment [19], in [18] and in experiment [17] was “inactive” in each case. The molecule was classed as inactive in [3].
Consider `N=C(N)c1ccc(OCCCCCOc2ccc(C(=N)N)cc2)cc1`, for which the Potency in experiment [1] is 48.8 µM (active) and 46.8 µM (active) and inactive; in [8], 48.8 µM (active) and inactive; in [12], 48.8 µM (active) and inactive; in experiment [15] it was 19.4 µM (active) and 18.6 µM (active). Besides, the molecule was classed as inactive in [3]. Also, the Potency result in experiment [4], in [5], in experiment [6], in experiment [7], in experiment [9] and in [10] was “inactive” throughout. Also, the Potency entry in [11], in [13], in experiment [14], in [18] and in experiment [17] was “inactive” throughout.
Take `Cn1c(=O)c2[nH]cnc2n(C)c1=O`: the Potency entry in [1], in experiment [2], in experiment [4], in experiment [5], in [6] and in experiment [7] was “inactive” throughout. The Potency result in [8], in experiment [9], in experiment [10], in experiment [11], in experiment [12] and in experiment [13] was “inactive” in each case. The Potency result in [14], in experiment [15], in [18] and in experiment [17] was “inactive” each time. In experiment [3], the outcome was inactive.
As to `Nc1ccn([C@H]2CC[C@@H](CO)O2)c(=O)n1`, the Potency result in experiment [1], in [2], in experiment [4], in [5], in experiment [6] and in experiment [7] was “inactive” throughout. Besides, the Potency result in [8], in [9], in [10], in experiment [11], in experiment [12] and in experiment [13] was “inactive” throughout. Moreover, the Potency entry in experiment [14], in experiment [15], in experiment [18] and in experiment [17] was “inactive” in each case. Moreover, in [3], the molecule was called inactive.
For the molecule `CCCC(O)C(CC)CO` (configuration not stated), the Potency result in experiment [1], in experiment [2], in [4], in experiment [5], in [6] and in experiment [7] was “inactive” each time. The Potency entry in [8], in [9], in experiment [10], in [11], in [12] and in [13] was “inactive” throughout. In addition, the Potency result in [14], in experiment [15], in experiment [16], in experiment [18] and in [17] was “inactive” throughout. In addition, the call in experiment [3] was inactive.
For the molecule `OCCc1ccccc1`, the Potency entry in experiment [1], in experiment [2], in experiment [4], in [5], in experiment [6] and in experiment [7] was “inactive” each time. For the same molecule, the Potency entry in experiment [8], in experiment [9], in [10], in experiment [11], in experiment [12] and in experiment [13] was “inactive” throughout. In addition, the Potency entry in experiment [14], in experiment [15], in experiment [18] and in experiment [17] was “inactive” each time. Moreover, the result in experiment [3] was inactive.
As for `O=C(O)c1[nH]n(-c2ccc(S(=O)(=O)O)cc2)c(=O)c1N=Nc1ccc(S(=O)(=O)O)cc1`, the Potency result in [1], in experiment [2], in [4], in [5], in [6] and in experiment [7] was “inactive” each time. The Potency result in experiment [8], in [9], in experiment [10], in experiment [11], in [12] and in experiment [13] was “inactive” each time. Also, the Potency entry in [14], in [15], in experiment [16], in [18] and in experiment [17] was “inactive” each time. The molecule was called inactive in experiment [3].
Consider `Cc1cc(=O)n(-c2ccccc2)n1C`, for which the Potency in [1] was 44.8 µM (active) and inactive; in experiment [10], 44.8 µM (active) and inactive. For the same molecule, the Potency entry in experiment [2], in experiment [5], in experiment [6], in experiment [7], in experiment [8] and in [9] was “inactive” each time. The Potency entry in experiment [11], in experiment [12], in experiment [13], in experiment [14], in experiment [15] and in [18] was “inactive” each time. For the same molecule, the Potency entry in experiment [17] is “inactive”. Besides, the result in experiment [3] was inactive.
For `O=C1CN(/N=C/c2ccc([N+](=O)[O-])o2)C(=O)N1`, the Potency result in experiment [1], in experiment [2], in experiment [4], in experiment [5], in experiment [6] and in experiment [7] was “inactive” each time. Moreover, the Potency result in experiment [8], in [9], in experiment [10], in experiment [11], in experiment [12] and in experiment [13] was “inactive” throughout. For the same molecule, the Potency result in experiment [14], in experiment [15], in [19], in [18] and in experiment [17] was “inactive” throughout. Also, the molecule was classed as inactive in experiment [3].
As for `O=C(O)CCC(=O)O`, the Potency entry in experiment [1], in experiment [2], in experiment [4], in experiment [5], in [6] and in experiment [7] was “inactive” throughout. In addition, the Potency result in [8], in experiment [9], in [10], in [11], in [12] and in [13] was “inactive” each time. The Potency entry in experiment [14], in experiment [15], in [19], in experiment [18] and in experiment [17] was “inactive” each time. In [3], the molecule was classed as inactive.
Consider `CCCCCCCCCCCCCCCC(=O)O`, for which the Potency result in [1], in experiment [2], in [4], in experiment [5], in experiment [6] and in experiment [7] was “inactive” throughout. Moreover, the Potency entry in [8], in experiment [9], in experiment [10], in experiment [11], in experiment [12] and in experiment [13] was “inactive” each time. The Potency entry in [14], in [15], in [19], in experiment [18] and in [17] was “inactive” throughout. Moreover, the molecule was classed as inactive in [3].
